The record followed here is PubChem BioAssay.

Test [1] in a line: rapamycin-like changes in RPL19A-GFP expression – cell-based, S. cerevisiae, multiplex flow cytometry, primary screen (AID 1862; in the data active = percent of DMSO control GFP below about 86%;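 note: lower values mimic rapamycin by blocking the RPL19A rise seen in DMSO cells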). Conditions: S. cerevisiae RPL19A-GFP strain, flow cytometry fluorescence, 3 h; at 10 µM; stronger effect = lower value. (In general: A flow cytometer gives signals particle by particle.)
Test [2] in a line: TOR pathway GLN3 branch reporter MEP2-GFP changes – S. cerevisiae, multiplex flow cytometry, primary screen (AID 1867;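 active = GFP response, as percent of the DMSO control, above the screen-wide mean plus 3 SD, about 139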;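 note: median GFP channel fluorescence of barcode-gated MEP2-GFP cells measured by flow cytometry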). As to conditions: S. cerevisiae MEP2-GFP strain, 3 h, at 10 µM, stronger effect = higher value, 100% means same as DMSO wells.
The nature of test [3]: TOR pathway RTG branch CIT2 reporter changes – S. cerevisiae, GFP fusion, multiplex flow cytometry, primary screen (AID 1870;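 active = percent response above a set limit, the screen-wide mean plus 3 SD, cut at about 130% in these data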;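 note: barcoded CIT2-GFP strain pooled with four other GFP strains with rapamycin as positive control; median GFP fluorescence per well over plate mean of DMSO wells so 100% = DMSO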). As to conditions: S. cerevisiae CIT2-GFP expression, 3 h, at 10 µM, stronger effect = higher value.
Test [4] can be described thus: TOR pathway LAP4-GFP level changes – S. cerevisiae, multiplex flow cytometry, primary screen (AID 1873;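 active = GFP signal, as percent of the solvent control, above the screen mean plus 3 SD, about 149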). Conditions: S. cerevisiae LAP4-GFP expression, 3 h, at 10 µM, stronger effect = higher value.
The nature of test [5]: yeast AGP1-GFP level changes, GLN3 branch – cell-based, multiplex flow cytometry, S. cerevisiae, primary screen (AID 1887;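 active = GFP signal above the screen-wide mean plus 3 SD, that is over about 124.5% of the solvent control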;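 note: AGP1-GFP fusion strain of S. cerevisiae within a five-strain barcoded multiplex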). As to conditions: 3 h, at 10 µM, stronger effect = higher value.
The nature of test [6]: reduced mouse 2C T cell binding to pMHC/ICAM-1 vesicles – MLPCN validation set, flow cytometry, LFA-1/ICAM-1 modulator project, pilot screen (AID 2523;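 active = response below a set limit, under 55% cells CD8-positive and vesicle-bound, and CD8 cells' 90th-percentile brightness under 279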;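 for vesicle binding response: mean PE anti-B7-1 fluorescence of CD8+ cells relative to row control; 100% = QL9-loaded vesicles with DMSO vehicle in the same plate row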). As to conditions: 2C mouse CD8+ T cells, at 7 µM, stronger effect = lower value; double positive events: measured here: CD8+/vesicle+ event percentage.
For test [7], the target named is Integrin beta-1 (Homo sapiens) + Integrin alpha-4 (Homo sapiens) (UniProt P13612+P05556). Kind of test: alpha4beta1 integrin LIBS antibody binding reduction – U937 cells, HUTS-21 mAb, flow cytometry, validation set, VLA-4 allosteric modulator project, pilot screen (AID 2674;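 active = inhibition above 50%, about 3 SD of the validation set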;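 note: antibody binding induced by the VLA-4 ligand LDV present at three times its Kd; 0% = LDV ligand with antibody and no compound and 100% = antibody without LDV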). As to conditions: HUTS-21 LIBS mAb binding, at 6.7 µM, stronger effect = higher value, binding induced by LDV ligand.
Sequence of Integrin beta-1 (Homo sapiens) + Integrin alpha-4 (Homo sapiens) (P05556 whole entry, looked up): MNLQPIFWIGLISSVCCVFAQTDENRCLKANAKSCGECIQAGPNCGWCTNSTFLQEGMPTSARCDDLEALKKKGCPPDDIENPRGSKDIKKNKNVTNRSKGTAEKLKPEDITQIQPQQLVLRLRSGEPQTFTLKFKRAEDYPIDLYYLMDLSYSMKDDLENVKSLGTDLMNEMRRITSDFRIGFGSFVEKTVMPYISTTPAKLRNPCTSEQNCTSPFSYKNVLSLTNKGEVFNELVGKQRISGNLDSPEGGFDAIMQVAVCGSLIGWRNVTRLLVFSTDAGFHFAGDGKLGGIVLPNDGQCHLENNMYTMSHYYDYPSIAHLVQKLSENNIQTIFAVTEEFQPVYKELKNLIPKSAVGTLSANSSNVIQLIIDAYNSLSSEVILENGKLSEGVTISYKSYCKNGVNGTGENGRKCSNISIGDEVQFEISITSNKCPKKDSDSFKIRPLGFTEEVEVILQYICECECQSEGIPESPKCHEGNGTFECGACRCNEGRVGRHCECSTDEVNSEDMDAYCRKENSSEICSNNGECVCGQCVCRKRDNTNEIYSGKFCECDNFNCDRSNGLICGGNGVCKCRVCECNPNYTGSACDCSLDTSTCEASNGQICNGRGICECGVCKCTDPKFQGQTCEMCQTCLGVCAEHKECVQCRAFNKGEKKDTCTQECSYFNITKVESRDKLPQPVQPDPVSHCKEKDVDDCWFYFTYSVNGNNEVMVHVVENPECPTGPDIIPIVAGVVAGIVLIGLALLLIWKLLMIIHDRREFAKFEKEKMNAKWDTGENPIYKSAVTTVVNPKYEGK
Sequence of Integrin beta-1 (Homo sapiens) + Integrin alpha-4 (Homo sapiens) (P13612 whole entry, looked up): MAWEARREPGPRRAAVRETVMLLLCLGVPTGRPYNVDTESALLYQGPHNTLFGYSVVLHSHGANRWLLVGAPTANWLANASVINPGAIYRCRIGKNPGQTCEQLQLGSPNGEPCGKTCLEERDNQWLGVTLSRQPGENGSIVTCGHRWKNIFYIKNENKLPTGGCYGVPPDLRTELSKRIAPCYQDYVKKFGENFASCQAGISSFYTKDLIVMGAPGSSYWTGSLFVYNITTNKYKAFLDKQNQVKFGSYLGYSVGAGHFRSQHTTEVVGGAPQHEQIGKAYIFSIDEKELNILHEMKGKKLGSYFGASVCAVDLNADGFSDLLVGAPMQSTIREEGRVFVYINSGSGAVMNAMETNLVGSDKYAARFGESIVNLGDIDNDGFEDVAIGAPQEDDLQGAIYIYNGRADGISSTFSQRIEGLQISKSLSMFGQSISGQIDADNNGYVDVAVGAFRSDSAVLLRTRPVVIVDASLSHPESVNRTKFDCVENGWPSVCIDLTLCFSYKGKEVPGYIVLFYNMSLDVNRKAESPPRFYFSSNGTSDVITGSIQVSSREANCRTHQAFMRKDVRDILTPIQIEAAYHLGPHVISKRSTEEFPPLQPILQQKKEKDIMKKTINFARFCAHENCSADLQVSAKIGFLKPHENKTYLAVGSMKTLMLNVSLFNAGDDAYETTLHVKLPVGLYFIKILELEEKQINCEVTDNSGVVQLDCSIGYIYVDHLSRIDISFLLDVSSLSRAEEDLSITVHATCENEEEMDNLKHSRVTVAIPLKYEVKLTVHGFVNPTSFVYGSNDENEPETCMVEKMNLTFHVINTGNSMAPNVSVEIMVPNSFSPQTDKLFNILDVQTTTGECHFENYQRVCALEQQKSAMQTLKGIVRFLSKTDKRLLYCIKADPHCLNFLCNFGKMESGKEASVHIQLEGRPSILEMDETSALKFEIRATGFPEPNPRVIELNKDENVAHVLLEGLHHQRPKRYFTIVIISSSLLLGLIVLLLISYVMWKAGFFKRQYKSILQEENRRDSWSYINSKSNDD

Test [8] in a line: calorie-restriction mimetic ROS inhibitors, yeast – validation compound set, pilot screen (AID 2706;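 active = superoxide response below 65% of plate, a cut near 3 SD across the whole screen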;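 note: yeast exposed to compound for one week at 30 degrees C before staining; 100% = mean of all compound wells on the same plate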). Conditions: S. cerevisiae aging, superoxide DHE fluorescence; at 10 µM; stronger effect = lower value.
Test [9] has as its target Beta-adrenergic receptor kinase 1 (Homo sapiens) (UniProt P25098). Kind of test: GRK2 binders displacing RNA aptamer, biochemical, validation, human GRK2, bead flow cytometry (AID 488806;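 active = aptamer binding inhibition above 30%, about 3 SD of noise from non-fluorescent compounds; inactive = inhibition at or below 30%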). As to conditions: bead-bound GRK2, FAM-aptamer displacement, at 10 µM, stronger effect = higher value.
In test [10] the target is Beta-2 adrenergic receptor (Homo sapiens) (UniProt P07550). In words: agonist-induced loss of surface beta2AR – cell-based, FAP fluorogen, flow cytometry, validation set, pilot screen (AID 504459;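 active = percent response above 42, roughly 3 SD of non-fluorescent test compounds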;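 note: agonist-driven loss of surface beta2AR via internalization measured by FAP dye flow cytometry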). Conditions: Am2.2-beta2AR cells, at 10 µM, stronger effect = higher value.
Sequence of Beta-2 adrenergic receptor (Homo sapiens) (P07550 whole entry, looked up): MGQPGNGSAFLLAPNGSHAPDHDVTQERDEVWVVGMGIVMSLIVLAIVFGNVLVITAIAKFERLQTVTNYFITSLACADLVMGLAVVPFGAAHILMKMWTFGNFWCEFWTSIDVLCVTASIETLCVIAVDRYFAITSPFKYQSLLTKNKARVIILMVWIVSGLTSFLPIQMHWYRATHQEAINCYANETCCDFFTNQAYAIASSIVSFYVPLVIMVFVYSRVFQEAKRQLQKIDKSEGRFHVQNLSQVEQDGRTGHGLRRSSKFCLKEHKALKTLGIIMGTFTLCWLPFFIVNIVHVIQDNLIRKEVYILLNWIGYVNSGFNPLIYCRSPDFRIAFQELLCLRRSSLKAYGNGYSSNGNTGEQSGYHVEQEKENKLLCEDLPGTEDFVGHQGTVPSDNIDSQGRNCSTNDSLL
The target in test [11] is AP-2 complex subunit beta (Homo sapiens) (UniProt P63010). In words: beta-arrestin/AP2 interaction blockers – biochemical, validation set, GST-AP2 beads, flow cytometry, pilot screen (AID 504541).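 Note: AP2 carries R879A mutation and is captured from E. coli lysate; bead-bound FITC arrestin peptide fluorescence measuring arrestin peptide binding to AP2; 0% = DMSO wells and 100% = excess unlabeled arrestin peptide control.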 As to conditions: FITC arrestin peptide, at 10 µM, stronger effect = higher value, AP2 beta2 appendage fragment, R879A mutant.
Sequence of AP-2 complex subunit beta (Homo sapiens) (P63010 whole entry, looked up, the tested form may be a part, one chain of several): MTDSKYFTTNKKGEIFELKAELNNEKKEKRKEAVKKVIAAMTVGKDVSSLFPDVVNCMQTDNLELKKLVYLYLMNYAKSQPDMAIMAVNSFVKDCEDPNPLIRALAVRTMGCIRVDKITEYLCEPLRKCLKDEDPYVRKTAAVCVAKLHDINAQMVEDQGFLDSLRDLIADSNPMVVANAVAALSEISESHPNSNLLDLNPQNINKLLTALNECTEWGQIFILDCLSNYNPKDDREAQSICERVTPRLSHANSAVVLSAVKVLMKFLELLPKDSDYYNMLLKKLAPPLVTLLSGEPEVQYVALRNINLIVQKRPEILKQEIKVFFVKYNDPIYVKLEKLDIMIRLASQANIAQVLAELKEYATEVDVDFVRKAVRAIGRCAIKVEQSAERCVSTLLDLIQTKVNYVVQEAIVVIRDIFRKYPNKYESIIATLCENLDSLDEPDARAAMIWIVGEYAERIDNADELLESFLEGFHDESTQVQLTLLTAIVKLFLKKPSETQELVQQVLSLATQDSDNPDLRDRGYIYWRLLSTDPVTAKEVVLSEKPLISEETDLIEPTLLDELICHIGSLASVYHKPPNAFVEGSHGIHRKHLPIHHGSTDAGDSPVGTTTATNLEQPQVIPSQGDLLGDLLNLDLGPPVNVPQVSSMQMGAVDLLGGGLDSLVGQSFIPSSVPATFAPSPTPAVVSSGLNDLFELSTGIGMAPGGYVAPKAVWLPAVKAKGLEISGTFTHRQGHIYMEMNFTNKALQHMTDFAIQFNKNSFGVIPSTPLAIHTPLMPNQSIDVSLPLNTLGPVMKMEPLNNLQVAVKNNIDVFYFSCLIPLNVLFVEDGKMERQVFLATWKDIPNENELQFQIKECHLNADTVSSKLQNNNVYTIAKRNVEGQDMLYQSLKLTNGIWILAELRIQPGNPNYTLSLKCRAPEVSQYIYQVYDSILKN
Test [12] in a line: cytosolic pH regulators acting via V-ATPase – S. cerevisiae, pHLuorin, HTS validation (AID 504600; in the data active = response above about 15%;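 note: plate controls were DMSO for no effect and reference compound for full effect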). As to conditions: V-ATPase proton transport, at 10 µM, stronger effect = higher value.
Test [13] deals with anti-desmoglein-3 scFv antibody binding to human DSG3. Kind of test: blockers of pathogenic pemphigus antibody–desmoglein-3 binding – biochemical, validation compound set, bead-based, flow cytometry, pilot screen (AID 588368;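 active = binding below the plate cutoff, the plate median minus 3 SD, with a reading above zero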;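 note: signal is the median channel fluorescence of bead-bound GFP antibody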). Conditions: Protein G beads, DSG3-Fc, scFv-GFP binding, at 10 µM, stronger effect = lower value.
Test [14] in a line: Nile Red efflux blockade in pump-expressing yeast – validation compound set, multiplex, phenotypic, pilot screen (AID 588506;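 active = efflux inhibition above 0.42, the validation set average plus 4 SD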;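 note: Nile Red retained in cells so higher fluorescence means more efflux inhibition; 0 = negative control wells and 1 = enniatin B 25 µM full block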). Conditions: S. cerevisiae pump-expressing triplex, Nile Red efflux flow cytometry; at 10 µM; stronger effect = higher value; the pumps come from Candida albicans.
Test [15] concerns the target ATP-binding cassette sub-family B member 6 (Homo sapiens) (UniProt Q9NP58). In words: blockers of ABCB6-driven porphyrin uptake – K562-ABCB6 cells, flow cytometry, validation set, pilot screen (AID 588550;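 active = inhibition above the screen-wide mean plus 3 SD, about 51%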;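 note: 0% = DMSO wells and 100% = benzethonium chloride 70 µM positive control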). As to conditions: K562-ABCB6 porphyrin accumulation, 1 h, at 10 µM, stronger effect = higher value.
The nature of test [16]: AML differentiation inducers, ER-HoxA9 marrow cells – cell-based, GFP/MAC1 double positive, flow cytometry, validation set, primary screen (AID 588685;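 active = differentiation response of at least 50%, scaled between solvent and reference control, from cells with both markers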;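 note: compound exposure lasts four days before antibody staining and flow analysis; 0% = DMSO wells and 100% = 5 µM fulvestrant positive control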). Conditions: stronger effect = higher value, normalized: vehicle 0, fulvestrant 100.

Each structure is given as a SMILES string. Results filed as inconclusive are left out. Calls of active or inactive are those of the source.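 Rule for the calls, unless noted: active = inhibition above 54%, about 3 SD of non-fluorescent compounds; inactive = the rest.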

Sequence of ATP-binding cassette sub-family B member 6 (Homo sapiens) (Q9NP58 whole entry, looked up): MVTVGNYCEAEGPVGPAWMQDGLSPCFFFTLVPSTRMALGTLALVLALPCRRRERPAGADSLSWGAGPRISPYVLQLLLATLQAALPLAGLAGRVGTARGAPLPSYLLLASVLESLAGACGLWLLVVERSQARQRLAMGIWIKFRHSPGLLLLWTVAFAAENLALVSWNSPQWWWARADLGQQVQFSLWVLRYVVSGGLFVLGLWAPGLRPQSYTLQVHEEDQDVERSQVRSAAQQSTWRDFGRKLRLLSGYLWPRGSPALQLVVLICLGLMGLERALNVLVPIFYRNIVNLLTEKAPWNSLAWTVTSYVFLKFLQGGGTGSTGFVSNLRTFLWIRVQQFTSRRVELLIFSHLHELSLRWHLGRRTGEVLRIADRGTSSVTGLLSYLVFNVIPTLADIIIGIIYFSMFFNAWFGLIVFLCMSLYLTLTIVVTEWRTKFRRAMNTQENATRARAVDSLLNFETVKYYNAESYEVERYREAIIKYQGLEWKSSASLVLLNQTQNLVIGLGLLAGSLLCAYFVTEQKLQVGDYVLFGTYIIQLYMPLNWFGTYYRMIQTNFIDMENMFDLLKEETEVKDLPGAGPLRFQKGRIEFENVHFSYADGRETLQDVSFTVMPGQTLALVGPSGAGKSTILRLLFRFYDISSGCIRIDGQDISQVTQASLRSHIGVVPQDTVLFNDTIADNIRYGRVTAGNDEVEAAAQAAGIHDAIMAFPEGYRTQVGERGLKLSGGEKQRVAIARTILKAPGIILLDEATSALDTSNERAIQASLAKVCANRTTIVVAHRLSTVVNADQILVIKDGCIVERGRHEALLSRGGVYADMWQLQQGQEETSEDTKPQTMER
Sequence of Beta-adrenergic receptor kinase 1 (Homo sapiens) (P25098 whole entry, looked up): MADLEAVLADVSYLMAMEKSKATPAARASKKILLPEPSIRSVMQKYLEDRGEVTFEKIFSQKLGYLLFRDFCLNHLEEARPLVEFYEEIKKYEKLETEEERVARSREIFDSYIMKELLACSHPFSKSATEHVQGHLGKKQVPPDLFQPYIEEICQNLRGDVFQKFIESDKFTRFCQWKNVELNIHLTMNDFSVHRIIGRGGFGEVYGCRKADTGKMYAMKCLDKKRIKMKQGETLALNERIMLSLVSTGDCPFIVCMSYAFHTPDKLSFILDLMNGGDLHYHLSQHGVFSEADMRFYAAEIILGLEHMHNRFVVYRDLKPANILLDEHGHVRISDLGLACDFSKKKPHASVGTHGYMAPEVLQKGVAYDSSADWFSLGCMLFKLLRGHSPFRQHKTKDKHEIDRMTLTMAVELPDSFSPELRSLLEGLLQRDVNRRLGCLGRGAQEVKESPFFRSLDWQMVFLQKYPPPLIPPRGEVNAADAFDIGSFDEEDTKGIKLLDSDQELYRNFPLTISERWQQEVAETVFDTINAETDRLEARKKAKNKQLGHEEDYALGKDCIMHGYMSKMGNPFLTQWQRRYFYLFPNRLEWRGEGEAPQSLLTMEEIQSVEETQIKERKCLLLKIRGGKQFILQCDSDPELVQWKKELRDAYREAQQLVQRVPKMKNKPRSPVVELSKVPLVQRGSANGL

Regarding `CN1CCN(CCCN2c3ccccc3Sc3ccc(Cl)cc32)CC1`, the percent of DMSO control GFP in test [1] is 99.3% (inactive). In addition, the GFP response vs DMSO in test [2] is 102% (inactive); in test [4] it was 113% (inactive). Moreover, in test [3], the percent response of DMSO control was 97% (inactive). Moreover, the GFP response, % of DMSO in test [5] was 120% (inactive). In test [6], this compound came in with a double positive events of 61.4%. Moreover, in test [6], the vesicle binding response was 179% (inactive). Also, the inhibition in [7] was 63.6% (active); in test [11], 0.77% (inactive); in test [15], 7% (inactive). Moreover, in test [8], the superoxide response (% of plate) was 70.1% (inactive). The aptamer binding inhibition in test [9] is 0% (inactive). For the same compound, the response in [10] was -15% (inactive); in [12], 1.39% (inactive). For the same compound, the binding (% of control) in [13] is 106% (inactive). Further, in [14], the efflux inhibition (fraction of control) was -0.17 (inactive). Moreover, the differentiation response in test [16] is 3.88% (inactive).

Take `COc1cc(C2NCCc3c2[nH]c2ccccc32)ccc1OC(C)C` (stereo not drawn): in test [1], the percent of DMSO control GFP is 105% (inactive). Also, the GFP response vs DMSO in [2] is 103% (inactive); in test [4], 90.4% (inactive). In addition, the percent response of DMSO control in [3] is 106% (inactive). Besides, the GFP response, % of DMSO in test [5] was 104% (inactive). The double positive events in test [6] is 58.1%. For the same compound, the vesicle binding response in test [6] was 85.7% (inactive). The results for the inhibition in [7], in test [11] and in [15] were 5.61% (inactive), 1.29% (inactive) and 9% (inactive), respectively. Moreover, in test [8], the superoxide response (% of plate) was 95.7% (inactive). Also, the aptamer binding inhibition in test [9] was 0% (inactive). Moreover, the response in [10] was 9.28% (inactive); in test [12] it was 0.8% (inactive). For the same compound, the binding (% of control) in test [13] is 104% (inactive). Besides, the efflux inhibition (fraction of control) in test [14] is 0.08 (inactive). For the same compound, the differentiation response in test [16] is -10.4% (inactive).

Regarding `CCOC(=O)C1=C(C)N[C@@]2(O)c3ccccc3C(=O)[C@@]12O`, in test [1], the percent of DMSO control GFP is 102% (inactive). For the same compound, the results for the GFP response vs DMSO in test [2] and in [4] were 106% (inactive) and 92.2% (inactive), respectively. The percent response of DMSO control in [3] was 106% (inactive). In test [5], the GFP response, % of DMSO is 98.5% (inactive). Moreover, the double positive events in test [6] was 65.1%. Further, the vesicle binding response in [6] is 254% (inactive). Moreover, the inhibition is -7.25% (inactive) in test [7], 12.9% (inactive) in test [11] and 6% (inactive) in [15]. Besides, the superoxide response (% of plate) in [8] was 96.8% (inactive). For the same compound, in test [9], the aptamer binding inhibition is 1% (inactive). Further, the response in test [10] was -1.07% (inactive); in test [12], 13% (inactive). Further, the binding (% of control) in test [13] is 99.3% (inactive). The efflux inhibition (fraction of control) in [14] is -0.21 (inactive). Besides, the differentiation response in [16] was -21.6% (inactive).

For `CCOC(=O)c1c(C)oc2c1C(=O)c1ccccc1C2=O`, the percent of DMSO control GFP in [1] was 111% (inactive). The results for the GFP response vs DMSO in test [2] and in [4] were 102% (inactive) and 104% (inactive), respectively. In addition, the percent response of DMSO control in test [3] was 107% (inactive). In addition, the GFP response, % of DMSO in test [5] was 99.9% (inactive). In test [6], this compound had a double positive events of 59.4%. The vesicle binding response in test [6] was 316% (inactive). The inhibition in test [7] is -16.1% (inactive); in test [11], 0.55% (inactive); in test [15], -26% (inactive). In addition, in test [8], the superoxide response (% of plate) was 126% (inactive). Besides, the aptamer binding inhibition in test [9] is 5% (inactive). Besides, the response in test [10] is 3.7% (inactive); in test [12], 0.26% (inactive). Besides, in test [13], the binding (% of control) is 96.7% (inactive). Moreover, the efflux inhibition (fraction of control) in test [14] was -0.22 (inactive). For the same compound, in test [16], the differentiation response was -0.36% (inactive).

What is called inhibition is the drop in the measured response relative to a control, in per cent.
